Measured values published in the supplement of paper PMC12350171.
Where a name gives a salt, the structure may show the parent alone.

test system: P. vulgatus RND KO; experiment: growth AUC normalised to DMSO control (median) (fraction of control); higher = less growth inhibition, active = hit call of the paper; conditions: 20 µM;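 active = normalised median growth AUC below 0.1 of DMSO control; inactive = AUC 0.1 or higher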
In short: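 After two overnight anaerobic passages, strains were inoculated at OD578 0.01 into mGAM in 96-well plates containing approved-drug library compounds at 20 μM and 1% DMSO. Growth was followed by reading OD578 hourly for 24 h within an anaerobic incubator. Area under the curve, taken by the trapezoidal rule up to the start of stationary phase, was normalised to same-plate vehicle wells, and the median of three biological replicates is listed.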
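Further: active when median AUC fell below 0.1.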

Row | SMILES | growth AUC normalised to DMSO control
1 | O=C1c2cccc3c2[C@H](CCC3)CN1[C@@H]1CN2CCC1CC2 [Palonosetron hydrochloride] | 0.973 (inactive)
2 | N[C@@H](CSCCCO)C(=O)O [Fudosteine] | 1 (inactive)
3 | NC[C@H]1O[C@H](O[C@H]2[C@H](O)[C@@H](O[C@H]3O[C@H](CO)[C@@H](O)[C@H](N)[C@H]3O)[C@H](N)C[C@@H]2N)[C@H](N)[C@@H](O)[C@@H]1O [Kanamycin B] | 1.1 (inactive)
4 | CC1=C(C)C(=O)C(C(CCCCCC(=O)O)c2ccccc2)=C(C)C1=O (stereo unspecified) [Seratrodast] | 0.944 (inactive)
5 | Cc1cccc(C)c1OCC(=O)N[C@@H](Cc1ccccc1)[C@@H](O)C[C@H](Cc1ccccc1)NC(=O)[C@H](C(C)C)N1CCCNC1=O [Lopinavir] | 1.06 (inactive)
6 | CC(C)=CCOc1ccc(/C=C/C(=O)c2ccc(OCC=C(C)C)cc2OCC(=O)O)cc1 [Sofalcone] | 0.914 (inactive)
7 | CCCCS(=O)(=O)N[C@@H](Cc1ccc(OCCCCC2CCNCC2)cc1)C(=O)O [Tirofiban hydrochloride] | 0.994 (inactive)
8 | Brc1c(NC2=NCCN2)ccc2nccnc12 [Brimonidine L-tartrate] | 0.994 (inactive)
9 | CC(=O)Nc1c(I)c(NC(C)=O)c(I)c(C(=O)O)c1I [Diatrizoic acid dihydrate] | 0.922 (inactive)
10 | CCOC(=O)OC(C)OC1=C(C(=O)Nc2ccccn2)N(C)S(=O)(=O)c2ccccc21 (stereo unspecified) [Ampiroxicam] | 0.999 (inactive)
11 | N[C@@H](CCC(=O)N[C@@H](CS)C(=O)NCC(=O)O)C(=O)O [Glutathione] | 0.996 (inactive)
12 | CC(C)CN(C[C@@H](O)[C@H](Cc1ccccc1)NC(=O)O[C@H]1CCOC1)S(=O)(=O)c1ccc(N)cc1 [Amprenavir] | 1.01 (inactive)
13 | COc1ccc2c(c1)c(CC(=O)OC/C=C(\C)CC/C=C(\C)CCC=C(C)C)c(C)n2C(=O)c1ccc(Cl)cc1 [Indometacin farnesil] | 1 (inactive)
14 | C=C1[C@H](CO)[C@@H](O)C[C@@H]1n1cnc2c(=O)[nH]c(N)nc21 [Entecavir] | 1 (inactive)
15 | CCCN1CCCC[C@H]1C(=O)Nc1c(C)cccc1C [Ropivacaine hydrochloride] | 1.02 (inactive)
16 | CCNC(=O)CCC/C=C\C[C@@H]1[C@@H](/C=C/[C@@H](O)CCc2ccccc2)[C@H](O)C[C@@H]1O [Bimatoprost] | 1.03 (inactive)

Row | SMILES | growth AUC normalised to DMSO control
17 | C[C@@H](CN1CC(=O)NC(=O)C1)N1CC(=O)NC(=O)C1 [Dexrazoxane hydrochloride] | 1.01 (inactive)
18 | CN(C/C=C/C#CC(C)(C)C)Cc1cccc2ccccc12 [Terbinafine] | 1.01 (inactive)
19 | C[C@H]1[C@@H](O)O[C@@H]2O[C@@]3(C)CC[C@H]4[C@H](C)CC[C@@H]1[C@@]24OO3 [Artenimol] | 1.04 (inactive)
20 | O=c1[nH]cnc2c1ncn2[C@@H]1O[C@H](CO)[C@@H](O)[C@H]1O [Inosine] | 1.01 (inactive)
21 | CC1(C)S[C@@H]2[C@H](NC(=O)[C@H](N)c3ccccc3)C(=O)N2[C@H]1C(=O)OC1OC(=O)c2ccccc21 (stereo partly specified) [Talampicillin hydrochloride] | 0.00561 (active)
22 | CC(C(=O)O)c1ccc(N2CC=CC2)c(Cl)c1 (stereo unspecified) [Pirprofen] | 1.08 (inactive)
23 | Cn1cc([S+](C)[O-])c(=O)c2ccc(F)cc21 (stereo unspecified) [Flosequinan] | 1.04 (inactive)
24 | CCN(CC)CCOCCOC(=O)C(CC)(CC)c1ccccc1 [Oxeladin citrate] | 1 (inactive)
25 | Cc1ccc2c([nH]c(=O)c3c(=O)cc(C(=O)OCCC(C)C)oc32)c1C [Repirinast] | 0.94 (inactive)
26 | Nc1c2ccccc2nc2ccccc12 [Aminacrine] | 1.07 (inactive)
27 | O=C(O)C1CSCN1 (stereo unspecified) [Timonacic] | 0.993 (inactive)
28 | Nc1ccc(S(=O)(=O)Nc2ccc(Cl)nn2)cc1 [Sulfachloropyridazine] | 1.03 (inactive)
29 | N#Cc1ccc(Oc2ccc3c(c2)COB3O)cc1 [Crisaborole] | 1 (inactive)
30 | N=c1ccn2c(n1)O[C@H]1[C@H](O)[C@@H](CO)O[C@H]12 [Ancitabine hydrochloride] | 0.971 (inactive)
31 | Oc1cc(O)c2c(c1)O[C@H](c1ccc(O)c(O)c1)[C@@H](O)C2 [Cianidanol] | 1 (inactive)
